Screening data: PubChem BioAssay, National Center for Advancing Translational Sciences (NCATS)
TDP1 cell noCPT: qHTS for Inhibitors of human tyrosyl-DNA phosphodiesterase 1 (TDP1): qHTS in cells in absence of CPT | DT40 Tdp1-/- hTDP1 cells, no CPT, ATP luminescence, 48 h | Potency, µM (highest dose often 46.2 µM), usual class: inhibitors | hit rate 15% among 420,000; further: nearly all actives have a fitted effect of over 55% in size
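Growth kinetics read by CellTiter-Glo luminescence after ≥48 hr at 37 °C. Cells: DT40 Tdp1-/- stably carrying human TDP1, 400 per well, compound exposure in the absence of CPT (DMSO vehicle).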
DT40 TDP1 CPT: growth inhibition of DT40 Tdp1-/-;hTDP1 cells with camptothecin (screen for TDP1 inhibitors) | chicken DT40 Tdp1-/-;hTDP1 cells + 20 nM CPT, ATP luminescence, 48 h | hit rate 12% among 420,000 | Potency, µM (titrated, usually from 46.2 µM), usual class: inhibitors; further: nearly all actives have a fitted effect of over 55% in size
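Cell growth measured by CellTiter-Glo luminescence after a minimum 48 h, 37 C compound exposure with 20 nM CPT in Tdp1-knockout DT40 cells stably expressing hTDP1, seeded 400/well; qHTS titration format.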
ELG1 repair inh: ELG1-dependent DNA repair inhibition; Potency, µM (series often up to 46.1 µM), usual class: inhibitors; HEK293T ELG1-luciferase reporter, luminescence, 16 h; DNA damage induced by 5-fluorouridine; hit rate 2.3% among 330,000; further: nearly all actives have a fitted effect of over 55% in size
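Cells (2,000 per well) received 5-fluorouridine plus test compound or DMSO and were incubated 16 hr at 37 °C, 5% CO2. Luciferase activity was read by luminescence 30 min after ONE-Glo addition; signal suppression marked inhibition of damage-induced ELG1 function.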
TDP1 block: TDP1 (human) enzyme inhibition. Q9NUW8. recombinant TDP1, AlphaScreen DNA substrate cleavage. Potency, µM (series often up to 130 µM), usual class: inhibitors. hit rate 0.28% among 350,000; further: nearly all actives have a fitted effect of over 40% in size
Target sequence (Q9NUW8 whole entry, looked up): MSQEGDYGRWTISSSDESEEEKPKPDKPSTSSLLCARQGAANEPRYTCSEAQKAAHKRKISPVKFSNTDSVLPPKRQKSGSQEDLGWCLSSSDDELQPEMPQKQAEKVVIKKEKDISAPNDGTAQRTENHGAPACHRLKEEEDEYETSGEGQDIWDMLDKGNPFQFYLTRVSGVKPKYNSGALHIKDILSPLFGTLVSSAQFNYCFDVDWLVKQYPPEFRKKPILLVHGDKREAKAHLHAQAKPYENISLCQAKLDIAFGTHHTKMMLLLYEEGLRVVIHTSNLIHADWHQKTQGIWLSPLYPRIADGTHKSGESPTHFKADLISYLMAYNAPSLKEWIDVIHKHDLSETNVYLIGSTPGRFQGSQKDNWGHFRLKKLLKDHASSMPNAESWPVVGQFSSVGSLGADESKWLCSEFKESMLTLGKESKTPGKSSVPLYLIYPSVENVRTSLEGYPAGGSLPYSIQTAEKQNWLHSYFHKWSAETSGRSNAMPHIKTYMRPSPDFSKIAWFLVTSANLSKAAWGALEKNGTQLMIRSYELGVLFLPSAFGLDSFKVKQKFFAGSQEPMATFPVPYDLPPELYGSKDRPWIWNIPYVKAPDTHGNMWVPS
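Compounds were preincubated with Tdp1 (1 nM final) for 15 min at room temperature before substrate (15 nM final) started a 5 min reaction; beads (10 ug/ml final) were then added for 10 min before AlphaScreen detection.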
Giardia killer: kills Giardia lamblia. Giardia lamblia trophozoite viability. activity change, % at 7.66 µM, hits read low. hit rate 0.15% among 340,000. AID 540267; in the data active means activity change below about -80%; inconclusive means between about -30% and that limit;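 further: parasites exposed to compound for two days anaerobically before the ATP read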
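Luminescence from cellular ATP indicates surviving trophozoites (100 cells/well) following 48 hrs anaerobic compound treatment at 37 deg C; signal develops 15-30 min at room temperature.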
IL1B secr inh: blocks inflammasome-driven IL-1 beta release; THP-1 LPS/ATP IL-1B secretion, AlphaLISA, 16 h; stronger effect = lower value; activity change, % at 57.5 µM; hit rate 4.7% among 360,000; AID 743279; in the data active means activity change below about -50%; inconclusive means mostly about -30% to -49%
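THP-1 cells pretreated 1 hr with compounds (up to 57.5 uM final), then stimulated with LPS (250 ng/mL final) plus ATP (1.25 mM final); secreted IL-1B measured by AlphaLISA after 16 hr, decreased signal indicating inhibition.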
Numbers stand for hits; – = inactive; ? = inconclusive; · = not tested or not shown. Only some compounds are listed: those with a hit (about 19% of all), similar ones and a draw of the others. Unless noted, the call rests on the fitted dose curve; in most records, active means well fitted curve in the direction sought with a large enough effect; inconclusive means small, poorly fitted or top-dose-only effect, or another doubt; inactive means no such curve, though single readings can be large; an effect the other way counts as inactive or inconclusive.

SMILES	TDP1 cell noCPT	DT40 TDP1 CPT	ELG1 repair inh	TDP1 block	Giardia killer	IL1B secr inh
CN(C)c1ccc(C2CC(c3cccc(NS(C)(=O)=O)c3)=NN2C(=O)c2ccccc2)cc1 (stereo not given)	?	–	?	–	–	-58.4
CCOc1ccc(NC(=O)CSc2nc3c([nH]c4ccccc43)c(=O)n2-c2cc(C)cc(C)c2)cc1	–	–	·	–	·	·
CCN1C(C(=O)c2ccccc2)=C(Nc2ccccc2C)c2ccccc2S1(=O)=O	?	–	–	–	–	?
CN[C@H]1CCc2cc(OC)c(OC)c(OC)c2-c2ccc(OC)c(=O)cc21	0.13µM	0.021µM	·	·	–	–
CCCCC(c1nc2ccccc2[nH]1)n1c(-c2ccccc2)nc2ccccc21 (stereo not given)	–	–	·	·	·	–
CCCCN1C(=O)Cc2c1nc(N)c1c(N)nc(N(CCC)CCC)c(C#N)c21	–	–	?	–	–	–
Cc1ccc(C)c(N2CCN(CCCNC(=O)c3nnc(Cc4ccc(F)cc4Cl)o3)CC2)c1	4.61µM	2.59µM	·	–	·	·
CCC(Sc1nc(C)cc(C)n1)C(=O)Nc1nccs1 (stereo not given)	–	–	18.3µM	–	–	–
CCOc1ccccc1NC(=O)COc1coc(CN2CCc3ccccc3C2)cc1=O	13µM	?	?	–	–	–
Cn1cnc2c(=O)[nH]cc([N+](=O)[O-])c21	–	–	–	–	–	–
COc1ccc(NC(=O)c2[nH]c(C)c(C(C)=O)c2C)cc1	?	–	?	–	–	–
COc1ccccc1CNC(=O)C1CCN(c2nn3c(=O)cc(C)nc3s2)CC1	–	–	·	–	·	·
Cc1ccsc1C1Nc2ccc3ncccc3c2C2=C1C(=O)CC(C)(C)C2 (stereo not given)	?	13µM	–	–	–	–
O=C(NCc1ccc2c(c1)CCN2C(=O)c1ccc(Cl)cc1)c1cccc(F)c1	–	–	·	–	·	·
CC(=O)N1CCC[C@H]1C(=O)NCC1Cc2cc(-c3cccc(OC(F)(F)F)c3)ccc2O1 (stereo not given in full)	16µM	?	·	·	·	·
CCCCCC(=O)N1C[C@@H](O)[C@H](n2cc(C3CC3)nn2)C[C@@H]1c1ccc(Cl)cc1	–	–	·	·	·	–
COc1cc(/C=C/C(=O)O)cc(S(=O)(=O)NCCCC(=O)O)c1OC	–	–	–	–	–	–
Cc1nc2c(OCc3ccc(C(F)(F)F)cc3)cccn2c1N(C)CC1CC1	23µM	?	·	·	·	–
COc1ccc(NC(=O)c2sc3nc(C(F)(F)F)cc(C)c3c2N)cc1OC	–	–	·	–	·	·
CCc1ccc(N(C(=O)c2snc(C(N)=O)c2N)C(C(=O)NCC2CCCO2)c2ccco2)cc1 (stereo not given)	18µM	23µM	–	–	–	–
Cc1cccc(-c2nnc(NC(=O)c3ccc(Cl)cc3)o2)c1	10µM	12µM	–	–	?	–
COc1ccccc1NC(=O)Nc1nc(CC(=O)NC2CCCC2)cs1	16.4µM	?	–	–	–	–
CCCc1cc2c(=O)c(-c3ccccn3)coc2cc1OC	8.2µM	?	?	·	–	–
Cc1noc(C)c1S(=O)(=O)N1CCC(C(=O)N2CCN(c3ccccc3Cl)CC2)CC1	21µM	?	?	–	–	–
COc1ccc(Cl)cc1NC(=O)Cn1nnc(C(=O)NCc2ccc3c(c2)OCO3)c1N	?	?	–	–	–	–
SMILES	TDP1 cell noCPT	DT40 TDP1 CPT	ELG1 repair inh	TDP1 block	Giardia killer	IL1B secr inh
O=C1c2ccccc2C(=O)N1CC(O)COc1cccc2ccccc12 (stereo not given)	–	–	·	·	·	–
NC(=O)CN1CCN(Cc2ccc3c(c2)OCO3)CC1	–	–	–	·	–	–
FC(F)(F)c1cc(N2CCOCC2)nc(-c2ccccc2)n1	?	?	–	–	–	–
COc1cc(N/N=C(\C)c2ccc(O)c(C)c2)nc(-c2ccccc2)n1	?	?	–	–	–	-59
Cn1c2ccccc2c(=O)c2c(=O)n(C3CCCCC3)c(-c3ccco3)nc21	?	23µM	?	–	–	–
O=C(Nc1ccc(Br)cc1F)c1ccc2c(c1)N(Cc1ccccc1)C(=O)CS2=O (stereo not given)	13µM	9.2µM	–	–	–	-57.5
COc1ccc(/C=C/C(=O)c2ccccc2)cc1Cn1nnc2ccccc21	23.1µM	?	–	–	–	-99.3
COc1ccc(CCNc2nc3cc(OC)c(OC)cc3c3nc(-c4ccccc4)nn23)cc1OC	2.9µM	5.8µM	·	–	·	·
CN(CC(=O)Nc1ccc(F)cc1)C(=O)c1cc(-c2ccco2)nc2ccccc12	?	–	?	·	–	–
COc1ccc(-c2oc3cccnc3c2/C=C/c2ccc(OC)c(OC)c2)cc1	?	?	?	·	–	?
COc1ccccc1C(=O)NC(CCSC)C(=O)NNC(=O)c1ccccc1O (stereo not given)	29.1µM	?	–	–	–	–
